# Values joined by “and” are separate entries in the source; they are usually repeats but may differ in a detail not shown here. Identical values can stand only once. Results filed as inconclusive are left out. A structure can be active in one record and inactive in another. Active and inactive are the calls of the source. The calls were made as follows: active = hit-call score of the fitted dose curve at least 0.9, where 1 is the maximum; inconclusive = response in the unintended direction; inactive = score below 0.9.
# Tests used:
# [1] = target: human Colony Stimulating Factor 1 Receptor (CSF1R), CSF1R (gene 1436) (UniProt P07333); experiment: NVS_ENZ_hCSF1R: NovaScreen (NVS) Enzymatic Assay for human Colony Stimulating Factor 1 Receptor (CSF1R) (AID 2283150)
# human Colony Stimulating Factor 1 Receptor (CSF1R), CSF1R (gene 1436), sequence (P07333 whole entry, looked up): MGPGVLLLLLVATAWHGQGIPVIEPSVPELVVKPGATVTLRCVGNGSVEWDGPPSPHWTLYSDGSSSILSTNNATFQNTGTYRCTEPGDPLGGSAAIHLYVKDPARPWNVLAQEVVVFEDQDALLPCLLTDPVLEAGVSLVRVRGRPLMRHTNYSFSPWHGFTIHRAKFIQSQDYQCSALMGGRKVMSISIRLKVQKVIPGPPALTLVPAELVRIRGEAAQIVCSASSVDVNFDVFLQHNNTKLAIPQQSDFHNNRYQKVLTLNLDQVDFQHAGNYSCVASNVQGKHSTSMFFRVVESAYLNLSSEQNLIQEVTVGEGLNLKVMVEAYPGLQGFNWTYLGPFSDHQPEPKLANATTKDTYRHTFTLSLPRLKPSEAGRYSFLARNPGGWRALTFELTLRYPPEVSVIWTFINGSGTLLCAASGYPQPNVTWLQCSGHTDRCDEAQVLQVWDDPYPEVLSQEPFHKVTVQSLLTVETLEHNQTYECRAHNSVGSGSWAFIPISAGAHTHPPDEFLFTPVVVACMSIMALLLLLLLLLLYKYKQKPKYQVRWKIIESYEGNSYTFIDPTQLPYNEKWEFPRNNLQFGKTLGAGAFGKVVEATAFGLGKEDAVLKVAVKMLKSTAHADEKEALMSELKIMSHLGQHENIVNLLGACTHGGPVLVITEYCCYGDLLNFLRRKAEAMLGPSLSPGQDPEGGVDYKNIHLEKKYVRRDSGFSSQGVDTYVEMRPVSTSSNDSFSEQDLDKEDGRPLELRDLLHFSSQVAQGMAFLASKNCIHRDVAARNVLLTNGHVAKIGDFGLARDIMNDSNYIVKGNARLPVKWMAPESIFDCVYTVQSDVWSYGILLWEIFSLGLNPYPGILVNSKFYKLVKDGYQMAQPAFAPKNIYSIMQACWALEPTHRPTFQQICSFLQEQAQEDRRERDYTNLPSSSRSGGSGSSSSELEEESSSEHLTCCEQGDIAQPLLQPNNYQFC
# Method in brief: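 Compounds screened in duplicate at 25 uM, then concentration-response (top 50 uM) for those passing threshold such as 30% inhibition; recombinant CSF1R activity measured 1 h post-dosing via fluorescent substrate/product mobility-shift separation, loss of signal versus DMSO.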
# [2] = target: human Fibroblast Growth Factor Receptor 1 (FGFR1), FGFR1 (gene 2260) (UniProt P11362); experiment: NVS_ENZ_hFGFR1: NovaScreen (NVS) Enzymatic Assay for human Fibroblast Growth Factor Receptor 1 (FGFR1) (AID 2283159)
# Method in brief: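 Cell-free recombinant kinase with fluorescent substrate, product separated by electrophoretic mobility shift; read 1 hour after dosing, loss of signal relative to DMSO. Initial screen in duplicate at 25 uM, actives followed in concentration series.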
# [3] = target: human Esterase Plasma (ES), BCHE (gene 590) (UniProt P06276); experiment: NVS_ENZ_hES: NovaScreen (NVS) Enzymatic Assay for human Esterase Plasma (ES) (AID 2283157)
# human Esterase Plasma (ES), BCHE (gene 590), sequence (P06276 whole entry, looked up): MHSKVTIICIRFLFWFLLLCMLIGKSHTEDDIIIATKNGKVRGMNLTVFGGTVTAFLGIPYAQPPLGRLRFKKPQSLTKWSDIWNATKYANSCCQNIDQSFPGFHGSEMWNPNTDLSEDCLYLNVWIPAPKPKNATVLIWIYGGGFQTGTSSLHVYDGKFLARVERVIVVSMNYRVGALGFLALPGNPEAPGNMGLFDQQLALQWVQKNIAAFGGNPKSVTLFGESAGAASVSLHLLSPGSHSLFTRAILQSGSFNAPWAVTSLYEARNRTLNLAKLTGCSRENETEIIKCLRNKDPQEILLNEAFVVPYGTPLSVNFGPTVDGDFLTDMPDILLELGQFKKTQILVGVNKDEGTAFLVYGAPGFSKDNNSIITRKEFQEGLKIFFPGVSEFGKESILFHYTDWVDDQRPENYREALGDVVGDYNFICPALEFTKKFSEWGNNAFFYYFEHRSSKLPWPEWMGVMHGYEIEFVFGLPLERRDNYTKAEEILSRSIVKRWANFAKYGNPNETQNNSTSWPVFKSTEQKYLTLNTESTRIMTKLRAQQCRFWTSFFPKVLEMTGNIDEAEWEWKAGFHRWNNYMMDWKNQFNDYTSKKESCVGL
# Method in brief: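 Human plasma-derived enzyme, cell-free, colorimetric readout at 0.25 h. Primary screen 25 uM in duplicate; hits (e.g. ≥30% inhibition) rerun singleton up to 50 uM. DMSO = negative control/baseline.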
# [4] = target: human AKT serine/threonine Kinase 2 (AKT2), AKT2 (gene 208) (UniProt P31751); experiment: NVS_ENZ_hAKT2: NovaScreen (NVS) Enzymatic Assay for human AKT serine/threonine Kinase 2 (AKT2) (AID 2283141)
# human AKT serine/threonine Kinase 2 (AKT2), AKT2 (gene 208), sequence (P31751 whole entry, looked up): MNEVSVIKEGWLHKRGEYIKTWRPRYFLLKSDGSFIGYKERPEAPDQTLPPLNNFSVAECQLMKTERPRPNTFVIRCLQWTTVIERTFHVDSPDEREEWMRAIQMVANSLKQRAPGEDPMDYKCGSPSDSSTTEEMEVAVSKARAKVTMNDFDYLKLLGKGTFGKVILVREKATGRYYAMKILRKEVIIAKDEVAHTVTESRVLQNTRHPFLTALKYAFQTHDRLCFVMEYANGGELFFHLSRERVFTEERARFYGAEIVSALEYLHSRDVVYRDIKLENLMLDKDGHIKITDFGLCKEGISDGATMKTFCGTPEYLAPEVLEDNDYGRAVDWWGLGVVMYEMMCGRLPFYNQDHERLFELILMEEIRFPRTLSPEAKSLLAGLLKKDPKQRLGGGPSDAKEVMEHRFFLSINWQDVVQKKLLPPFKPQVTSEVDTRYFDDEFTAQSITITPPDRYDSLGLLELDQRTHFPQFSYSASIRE
# Method in brief: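 Cell-free fluorescence/electrophoretic mobility shift readout of recombinant human AKT2 activity, 1 h after chemical dosing. Duplicate primary screen at 25 uM, then singleton concentration-response up to 50 uM; loss of signal versus DMSO baseline.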
# [5] = target: human FYN Proto-Oncogene, Src family Tyrosine Kinase (Fyn), FYN (gene 2534) (UniProt P06241); experiment: NVS_ENZ_hFyn: NovaScreen (NVS) Enzymatic Assay for human FYN Proto-Oncogene, Src family Tyrosine Kinase (Fyn) (AID 2283161)
# Method in brief: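 Cell-free kinase activity read by fluorescence after mobility-shift separation of substrate and product, 1 h post-dose. Initial single concentration 25 uM in duplicate, then concentration-response follow-up; DMSO baseline.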
# [6] = target: human Dual Specificity Protein Phosphatase 3 (DUSP3), DUSP3 (gene 1845) (UniProt P51452); experiment: NVS_ENZ_hDUSP3: NovaScreen (NVS) Enzymatic Assay for human Dual Specificity Protein Phosphatase 3 (DUSP3) (AID 2283152);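 also: phosphatase activity of recombinant human DUSP3 on a fluorogenic substrate without cells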
# human Dual Specificity Protein Phosphatase 3 (DUSP3), DUSP3 (gene 1845), sequence (P51452 whole entry, looked up): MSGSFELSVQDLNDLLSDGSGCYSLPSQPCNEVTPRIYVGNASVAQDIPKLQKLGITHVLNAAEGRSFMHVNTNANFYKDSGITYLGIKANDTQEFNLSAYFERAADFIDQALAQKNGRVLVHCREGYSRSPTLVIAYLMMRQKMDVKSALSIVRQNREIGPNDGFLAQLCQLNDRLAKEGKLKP
# Method in brief: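 Cell-free fluorescence-intensity enzyme activity assay with recombinant protein and substrate; loss of signal fitted relative to DMSO baseline. Primary screen in duplicate at 25 uM, actives then run in concentration series; measured 0 h after dosing.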
# [7] = target: human Beta-secretase (BACE), BACE1 (gene 23621) (UniProt P56817); experiment: NVS_ENZ_hBACE: NovaScreen (NVS) Enzymatic Assay for human Beta-secretase (BACE) (AID 2283140);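 also: hits are inhibitors that reduce fluorescent substrate signal versus DMSO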
# human Beta-secretase (BACE), BACE1 (gene 23621), sequence (P56817 whole entry, looked up): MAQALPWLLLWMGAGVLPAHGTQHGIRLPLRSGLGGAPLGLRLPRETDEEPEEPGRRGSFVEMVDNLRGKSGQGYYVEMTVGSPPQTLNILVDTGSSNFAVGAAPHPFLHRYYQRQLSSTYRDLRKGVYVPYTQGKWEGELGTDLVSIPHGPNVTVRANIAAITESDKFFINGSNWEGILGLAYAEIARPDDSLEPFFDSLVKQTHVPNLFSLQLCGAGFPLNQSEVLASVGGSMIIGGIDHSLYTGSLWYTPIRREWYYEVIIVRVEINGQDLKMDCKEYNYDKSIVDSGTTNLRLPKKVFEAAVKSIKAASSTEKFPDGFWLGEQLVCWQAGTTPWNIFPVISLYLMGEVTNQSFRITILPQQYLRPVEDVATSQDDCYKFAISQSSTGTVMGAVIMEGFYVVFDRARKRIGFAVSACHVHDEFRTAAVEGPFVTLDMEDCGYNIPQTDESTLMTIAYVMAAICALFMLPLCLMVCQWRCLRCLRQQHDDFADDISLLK
# Method in brief: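 Enzyme from SF9 cells was incubated 1 hour with compound and fluorogenic substrate, activity read by fluorescence. Single-concentration duplicates at 25 uM preceded concentration-response follow-up; fitting relative to DMSO baseline.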
# [8] = target: human Elastase, ELANE (gene 1991) (UniProt P08246); experiment: NVS_ENZ_hElastase: NovaScreen (NVS) Enzymatic Assay for human Elastase (AID 2283153)
# human Elastase, ELANE (gene 1991), sequence (P08246 whole entry, looked up): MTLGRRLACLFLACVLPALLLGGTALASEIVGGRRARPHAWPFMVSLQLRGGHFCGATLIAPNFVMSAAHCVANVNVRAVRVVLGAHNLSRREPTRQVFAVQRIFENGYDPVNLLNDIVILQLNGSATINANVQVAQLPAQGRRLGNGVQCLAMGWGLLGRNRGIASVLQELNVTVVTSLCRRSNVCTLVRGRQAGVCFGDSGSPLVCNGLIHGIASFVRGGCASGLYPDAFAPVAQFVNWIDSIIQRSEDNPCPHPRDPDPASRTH
# Method in brief: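 Concentration-response to 50 uM max, run singly for chemicals passing a threshold (e.g., 30% inhibition) in a duplicate 25 uM single-point screen. Neutrophil-derived human elastase, absorbance read-out of enzyme activity at 1.5 h; DMSO baseline.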
# [9] = target: human Ephrin type-A Receptor 2 (EphA2), EPHA2 (gene 1969) (UniProt P29317); experiment: NVS_ENZ_hEphA2: NovaScreen (NVS) Enzymatic Assay for human Ephrin type-A Receptor 2 (EphA2) (AID 2283155)
# human Ephrin type-A Receptor 2 (EphA2), EPHA2 (gene 1969), sequence (P29317 whole entry, looked up): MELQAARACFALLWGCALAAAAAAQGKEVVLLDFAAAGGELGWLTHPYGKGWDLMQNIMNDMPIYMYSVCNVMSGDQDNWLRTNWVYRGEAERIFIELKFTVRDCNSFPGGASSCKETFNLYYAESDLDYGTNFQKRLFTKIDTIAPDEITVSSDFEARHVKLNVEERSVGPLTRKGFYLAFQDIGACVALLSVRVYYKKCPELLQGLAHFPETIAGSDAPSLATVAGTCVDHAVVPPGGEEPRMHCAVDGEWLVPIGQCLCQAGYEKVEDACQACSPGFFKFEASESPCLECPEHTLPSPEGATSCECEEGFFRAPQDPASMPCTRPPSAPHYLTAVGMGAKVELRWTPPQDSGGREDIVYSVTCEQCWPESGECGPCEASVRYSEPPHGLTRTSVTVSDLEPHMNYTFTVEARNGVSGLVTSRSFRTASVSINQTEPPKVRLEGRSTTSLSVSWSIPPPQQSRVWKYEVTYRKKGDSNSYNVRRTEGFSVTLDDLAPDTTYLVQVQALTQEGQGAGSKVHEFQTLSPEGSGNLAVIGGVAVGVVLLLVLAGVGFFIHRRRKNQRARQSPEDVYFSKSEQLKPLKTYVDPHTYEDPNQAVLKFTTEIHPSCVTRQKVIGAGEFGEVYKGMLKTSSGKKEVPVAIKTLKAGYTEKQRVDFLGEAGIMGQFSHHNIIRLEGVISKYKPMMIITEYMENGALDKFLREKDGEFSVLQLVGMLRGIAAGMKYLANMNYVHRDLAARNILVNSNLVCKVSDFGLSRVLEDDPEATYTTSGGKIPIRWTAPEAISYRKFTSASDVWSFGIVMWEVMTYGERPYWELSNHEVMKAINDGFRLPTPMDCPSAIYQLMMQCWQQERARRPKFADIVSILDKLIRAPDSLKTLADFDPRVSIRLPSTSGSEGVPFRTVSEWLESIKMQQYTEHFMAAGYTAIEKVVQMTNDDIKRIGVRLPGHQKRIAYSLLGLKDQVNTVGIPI
# Method in brief: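 Enzyme activity of recombinant EphA2 read by fluorescence after mobility-shift separation, 1 h after dosing. Chemicals first tested at 25 uM (duplicate); those passing threshold run as concentration series, top 50 uM, single replicate, relative to DMSO.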
# [10] = target: human Casein Kinase 1-delta (CK1D), CSNK1D (gene 1453) (UniProt P48730); experiment: NVS_ENZ_hCK1D: NovaScreen (NVS) Enzymatic Assay for human Casein Kinase 1-delta (CK1D) (AID 2283148)
# human Casein Kinase 1-delta (CK1D), CSNK1D (gene 1453), sequence (P48730 whole entry, looked up): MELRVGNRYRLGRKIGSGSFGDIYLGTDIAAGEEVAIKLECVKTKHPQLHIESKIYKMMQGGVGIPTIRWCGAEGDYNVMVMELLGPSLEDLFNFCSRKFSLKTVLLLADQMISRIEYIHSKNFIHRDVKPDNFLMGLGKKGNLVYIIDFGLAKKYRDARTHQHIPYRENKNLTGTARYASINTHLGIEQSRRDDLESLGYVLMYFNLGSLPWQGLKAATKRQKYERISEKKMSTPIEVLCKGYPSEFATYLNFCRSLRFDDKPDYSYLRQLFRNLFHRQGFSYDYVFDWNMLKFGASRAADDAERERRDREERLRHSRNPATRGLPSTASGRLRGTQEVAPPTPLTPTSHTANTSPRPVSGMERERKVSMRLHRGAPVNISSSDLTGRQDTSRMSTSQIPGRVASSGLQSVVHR
# Method in brief: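 Recombinant human CK1-delta, cell-free; fluorescent substrate with electrophoretic mobility-shift separation of product, read 1 h after dosing. Single 25 uM duplicate screen, then concentration-response up to 50 uM; loss of signal vs DMSO.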
# [11] = target: CDK2 (gene 1017) (UniProt P24941); experiment: NVS_ENZ_hCDK2: NovaScreen (NVS) Enzymatic Assay for human Cyclin-Cependent Kinase 2 (CDK2) (AID 2283144)
# Method in brief: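 Compounds screened in duplicate at 25 uM, then in singleton concentration-response to a maximum of 50 uM, against recombinant CDK2; kinase activity read 1 hr after dosing by fluorescence with mobility-shift separation of substrate and product.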
# [12] = target: human Caspase 8 (CASP8), CASP8 (gene 841) (UniProt Q14790); experiment: NVS_ENZ_hCASP8: NovaScreen (NVS) Enzymatic Assay for human Caspase 8 (CASP8) (AID 2283146)
# human Caspase 8 (CASP8), CASP8 (gene 841), sequence (Q14790 whole entry, looked up): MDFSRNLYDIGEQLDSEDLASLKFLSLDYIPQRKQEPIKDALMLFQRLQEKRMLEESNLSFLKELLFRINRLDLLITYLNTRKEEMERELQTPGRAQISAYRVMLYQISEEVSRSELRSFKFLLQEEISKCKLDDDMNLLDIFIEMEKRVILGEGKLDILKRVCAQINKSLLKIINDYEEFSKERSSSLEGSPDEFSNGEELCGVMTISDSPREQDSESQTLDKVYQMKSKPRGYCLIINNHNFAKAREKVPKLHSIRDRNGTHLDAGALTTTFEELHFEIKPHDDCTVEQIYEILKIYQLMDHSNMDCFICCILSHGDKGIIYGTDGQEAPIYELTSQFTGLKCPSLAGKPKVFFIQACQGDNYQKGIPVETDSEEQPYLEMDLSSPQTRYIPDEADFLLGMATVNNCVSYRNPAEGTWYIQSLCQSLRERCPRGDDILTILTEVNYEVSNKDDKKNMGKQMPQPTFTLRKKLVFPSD
# Method in brief: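 The primary screen tested compounds in duplicate at a single 25 uM concentration, with actives followed up in concentration series. Activity of recombinant (E. coli) protease was measured by fluorescence 1 h post-dose, as signal loss against DMSO.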
# [13] = target: Histone deacetylase 3 (Homo sapiens) (UniProt O15379); experiment: NVS_ENZ_hHDAC3: NovaScreen (NVS) Enzymatic Assay for human Histone Deacetylase 3 (HDAC3) (AID 2283163)
# Method in brief: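 Cell-free enzyme format: loss of fluorescent product after mobility-shift separation, 1 h incubation, recombinant human HDAC3. Single 25 uM duplicate screen first, then concentration series to a 50 uM top for hits; DMSO as baseline.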
# [14] = target: human Ephrin type-B Receptor 1 (EphB1), EPHB1 (gene 2047) (UniProt P54762); experiment: NVS_ENZ_hEphB1: NovaScreen (NVS) Enzymatic Assay for human Ephrin type-B Receptor 1 (EphB1) (AID 2283154)
# Method in brief: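 Recombinant EphB1 activity read by fluorescence after mobility-shift separation of product from substrate, 1 h post-dosing. Compounds screened in duplicate at 25 uM; inhibition scored as signal loss relative to DMSO.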
# [15] = target: human Ephrin type-B Receptor 2 (EphB2), EPHB2 (gene 2048) (UniProt P29323); experiment: NVS_ENZ_hEphB2: NovaScreen (NVS) Enzymatic Assay for human Ephrin type-B Receptor 2 (EphB2) (AID 2283156)
# Method in brief: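 Compounds were first tested in duplicate at 25 uM, with hits rerun singly in concentration series up to 50 uM. Enzyme activity on fluorescent substrate was read at 1 h by mobility-shift separation, scored as signal loss relative to DMSO.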
# [16] = target: human Casein Kinase 2- alpha 2 beta 2 (CK2a2b2), CSNK2A1 (gene 1457) (UniProt P68400); experiment: NVS_ENZ_hCK2a2b2: NovaScreen (NVS) Enzymatic Assay for human Casein Kinase 2- alpha 2 beta 2 (CK2a2b2) (AID 2283147)
# Method in brief: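 Compounds were first screened in duplicate at 25 uM, and those passing the threshold were re-tested in concentration series up to a 50 uM maximum. Kinase activity of recombinant human CK2 α2β2 was measured 1 h after dosing by fluorescent substrate/product mobility-shift separation.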
# [17] = target: human Aurora Kinase A - serine/threonine-protein Kinase 6 (AurA), AURKA (gene 6790) (UniProt O14965); experiment: NVS_ENZ_hAurA: NovaScreen (NVS) Enzymatic Assay for human Aurora Kinase A - serine/threonine-protein Kinase 6 (AurA) (AID 2283142)
# Method in brief: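 Recombinant human AurA activity read by fluorescence after mobility-shift separation of product from substrate; 1 hour incubation. Chemicals first run in duplicate at 25 uM, then concentration series to 50 uM if over threshold; fitted relative to DMSO.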
compound,measurement,setting,value
CC(C)(C)C(O)C(Oc1ccc(Cl)cc1)n1cncn1 (stereo not drawn),outcome,[1],inactive
same,outcome,[2],inactive
CC(C)OC(=O)Nc1cccc(Cl)c1,outcome,[3],inactive
COC(=O)c1ccccc1S(=O)(=O)NC(=O)N(C)c1nc(C)nc(OC)n1,outcome,[4],inactive
same,outcome,[5],inactive
CCCN(CCOc1c(Cl)cc(Cl)cc1Cl)C(=O)n1ccnc1,outcome,[6],inactive
CC1(C)C(C=C(Cl)Cl)C1C(=O)OC(C#N)c1ccc(F)c(Oc2ccccc2)c1 (stereo not drawn),AC50,[7],3.31 µM (active)
same,outcome,[1],inactive
same,outcome,[8],inactive
same,outcome,[9],inactive
COP(=O)(OC)OC=C(Cl)Cl,AC50,[3],7.13 µM (active)
CCOc1nc(NC)nc(NC(=O)NS(=O)(=O)c2ccccc2C(=O)OC)n1,AC50,[10],18.4 µM (active)
CN1CSC(=S)N(C)C1,outcome,[4],inactive
same,outcome,[11],inactive
Clc1ccccc1-c1nnc(-c2ccccc2Cl)nn1,outcome,[4],inactive
CNC(=O)Oc1cccc(N=CN(C)C)c1,outcome,[3],inactive
O=C1c2ccccc2C(=O)N1SC(Cl)(Cl)Cl,outcome,[12],inactive
COc1nn(CSP(=S)(OC)OC)c(=O)s1,outcome,[12],inactive
O=C(NC(=O)c1c(F)cccc1F)Nc1ccc(OC(F)(F)C(F)OC(F)(F)F)c(Cl)c1 (stereo not drawn),outcome,[8],inactive
same,outcome,[13],inactive
Oc1ccc(Cl)cc1Cc1ccccc1,AC50,[7],18.9 µM (active) [middle of 6 runs]
same,AC50,[10],25.2 µM (active) and 21.9 µM (active)
same,outcome,[6],inactive
same,outcome,[14],inactive
same,outcome,[9],inactive
same,outcome,[15],inactive
same,outcome,[3],inactive
CCC(C)(NC(=O)c1cc(Cl)c(C)c(Cl)c1)C(=O)CCl (stereo not drawn),outcome,[16],inactive
O=C(O)C(F)(F)C(F)(F)C(F)(F)C(F)(F)C(F)(F)C(F)(F)C(F)(F)F,AC50,[7],3.58 µM (active) and 1.2 µM (active)
same,outcome,[4],inactive
same,outcome,[17],inactive
same,outcome,[6],inactive
same,outcome,[8],inactive
same,outcome,[5],inactive
Oc1cc(Cl)ccc1Oc1ccc(Cl)cc1Cl,AC50,[7],25.5 µM (active) and 28.2 µM (active) and 7.92 µM (active)
same,outcome,[7],inactive
same,AC50,[4],41.4 µM (active)
same,outcome,[12],inactive
same,outcome,[1],inactive
same,outcome,[6],inactive
same,outcome,[8],inactive
same,outcome,[9],inactive
same,outcome,[2],inactive

# — PubChem BioAssay (EPA / NIEHS)
